Most compounds without a hit are left out; they make up all but 7.1% or so of the library.
ATXN2 expr inh – Primary qHTS for Inhibitors of ATXN expression; hit rate 0.72% among 360,000; Potency, µM (series often up to 57 µM), for the others: at the highest dose activity change, negative = inhibition, most hits filed as inhibitors; HEK-293 ATXN2-luciferase reporter, luminescence, 24 h; also: potency is read from the fitted curve at half-maximal effect; % is scaled to controls: 0 for no effect and ±100 for the full control effect; nearly all actives have a fitted effect of over 55% in size
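qHTS (up to 57 uM final) was run with 24 h compound exposure of reporter cells at 37 °C. Each well was multiplexed: SteadyGlo luminescence measured ATXN2-luciferase expression after a fluorogenic Gly-Phe-AFC viability readout (25 uM final).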
PINK1 modulator – A Quantitative High throughput Screen to Identify Chemical Modulators of PINK1 Expression | AID 624263, 2012 | PINK1 immunofluorescence, high-content cytometry, 24 h | Potency, µM (titrated, usually from 76.6 µM), without a hit: at the top dose activation (PINK1 increase), most hits filed as activators | hit rate 0.2% among 410,000; active = well fitted activation curve with a large enough effect; inconclusive = small, poorly fitted or top-dose-only effect; cell line not stated here; also: potency is read from the fitted curve at half-maximal effect; % of control where 0% means no effect; nearly all actives have a fitted effect of over 65% in size
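Cells are seeded, rested 12 hours, then given compound at five concentrations or DMSO for 24 hours. After fixation, blocking and antibody staining, PINK1 amount and mitochondrial localization are scored; CCCP serves as control.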
MCF10A rereplic – A quantitative high throughput screen for small molecules that induce DNA re-replication in MCF 10a normal breast cells; MCF 10A DNA re-replication, Hoechst nuclear intensity, 48 h; Potency, µM (titrated, usually from 46.1 µM), for the others: at the top dose activity, positive = re-replication, usual class: activators; hit rate 2.9% among 350,000; AID 624296, 2012; also: potency is read from the fitted curve at half-maximal effect; % of control where 0% means no effect; nearly all actives have a fitted effect of over 50% in size
SW480 rerep – A quantitative high throughput screen for small molecules that induce DNA re-replication in SW480 colon adenocarcinoma cells | SW480 DNA re-replication, Hoechst DNA content imaging, 48 h | Potency, µM (titrated, usually from 46.1 µM), inactives show at the highest dose re-replication activation, hits mostly activators | hit rate 1.8% among 340,000 | AID 624297, 2012; also: potency is read from the fitted curve at half-maximal effect; % of control where 0% means no effect; nearly all actives have a fitted effect of over 55% in size
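First, 250 cells per well were seeded. Next, compound or vehicle (23 nL) was pinned in, plates sat 48 hr at 37 C. Finally Hoechst was added for 40 min before fluorescence scanning.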
S2 tox – Viability Counterscreen for Primary qHTS for Inhibitors of ATXN expression. S2 cells (HEK-293 line with an ATXN2-luciferase reporter) viability, CellTiter-Fluor protease fluorescence, 24 h. Potency, µM (top dose mostly 56.7 µM), actives largely listed as cytotoxic. hit rate 0.49% among 400,000. AID 651635, 2014; also: potency is read from the fitted curve at half-maximal effect; nearly all actives have a fitted effect of over 40% in size
IL-1B inflam inh – qHTS for Inhibitors of Inflammasome Signaling: IL-1-beta AlphaLISA Primary Screen; THP-1 LPS/ATP IL-1B secretion, AlphaLISA, 16 h; hits give low values; activity change, % at 57.5 µM; hit rate 4.7% among 360,000; AID 743279, 2014; in the data active = activity change below about -50%; inconclusive = mostly about -30% to -49%; also: % is scaled to controls: 0 for no effect and ±100 for the full control effect
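Secreted IL-1B measured by AlphaLISA bead assay after 16 h compound exposure of THP-1 cells; compounds (final up to 57.5 uM) added 1 h before LPS (250 ng/mL) and ATP (1.25 mM) stimulation; lower signal means less secretion.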
* marks the source's active call; other numbers are inactive results; i = inactive; ? = inconclusive; nt = no result given; [ ] = dose if it differs, or a comment. Unless noted, calls follow the shape of the dose curve; as a rule, active = well fitted curve in the direction sought with a large enough effect; inconclusive = small, poorly fitted or top-dose-only effect, or another doubt; inactive = no such curve, though single readings can be large; an effect the other way counts as inactive or inconclusive.

SMILES	ATXN2 expr inh	PINK1 modulator	MCF10A rereplic	SW480 rerep	S2 tox	IL-1B inflam inh
O=c1c(O)cc(C2Oc3cc(O)cc(O)c3CC2O)cc2c(C3Oc4cc(O)cc(O)c4CC3O)cc(O)c(O)c12 (configuration not stated)	nt	-0.2%	nt	nt	nt	nt
CCCC(=O)N1CCN(c2ccc(NC(=O)c3ccc([N+](=O)[O-])o3)cc2)CC1	-15.9%	-0.5%	?	6.9%	i	-109.0*
CC(C)c1ccc(NC(=O)CN2C(=O)NC(Cc3c[nH]c4ccccc34)C2=O)cc1 (configuration not stated)	-15.1%	7.0%	?	0.7%	?	-58.9*
N#C/C(=C\c1ccc(OCc2ccc(C(=O)O)cc2)cc1)C(=O)NCc1ccccc1	-12.5%[11.3 µM]	1.4%	-27.9%	-8.9%[1.84 µM]	i	-24.7
Fc1ccccc1-n1ncc2c1ncn1nc(Cc3ccccc3)nc21	nt	0.2%	nt	nt	nt	nt
Cc1ccc2c(c1)c1c3n2CCCNC3CCC1 (configuration not stated)	-16.9%	-2.9%[38.3 µM]	-1.2%	10.0%	i	-54.5*
COc1ccc(-n2c(=O)c3c(c4cc(OC)ccc4n3C)n(CC(=O)N3CCCC3)c2=O)cc1	-5.8%	1.4%	nt	nt	i	nt
O=C(O)Cc1ccc(NC(=O)Cc2ccc3ccccc3c2)cc1	1.0%	3.2%	-3.4%	-2.1%	i	16.4
COc1ccc(-c2cc(-c3ccccc3)nc(Cl)n2)cc1OC	-19.1%	1.2%	23.1µM*	?	i	-5.0
COc1ccc(C2CC(c3ccccc3F)=NN2c2ccc(S(N)(=O)=O)cc2)cc1 (configuration not stated)	1.7%	1.3%	2.06µM*	0.92µM*	nt	-16.0
COc1ccc2c(CNCCc3ccccc3)c(C(=O)O)n(Cc3cccc(F)c3)c2c1	nt	-1.4%	nt	nt	nt	nt
CCOC(=O)c1ccc(NC(=S)N(CCCN2CCCCC2)Cc2ccco2)cc1	-1.2%	-0.5%	-0.5%	-2.6%	i	-52.7*
COCCC1CCCCN1Cc1nc(N2CCCCC2)c2cc(OC)c(OC)cc2n1 (configuration not stated)	nt	-1.3%	nt	nt	i	nt
COc1ccc(OC)c(CNC(=O)c2cc3ccc4cccnc4c3[nH]2)c1	nt	0.8%	nt	nt	nt	nt
CCN(CC)CCCN(C(=O)c1ccco1)c1nc(-c2ccc(Cl)cc2)cs1	0.0%	-1.5%	17.4%	?	i	-67.4*
COc1ccc([C@@H]2C[C@@H](c3ccccc3)Oc3cc(OC)c(OC)c(OC)c32)cc1	4.7%	3.5%	1.16µM*	-4.0%	i	-11.0
CCOC(=O)c1cccc(NC(=O)Nc2ccc3c(c2)N(C)C(=O)c2ccccc2S3)c1	nt	2.8%	nt	nt	nt	nt
COc1ccc(CCNC(=O)COC(=O)Cc2c[nH]c3ccccc23)cc1OC	-1.5%	-0.4%	-0.5%	-2.8%	?	27.0
Cc1ccccc1CN1C(=O)/C(=C\c2ccc(C(=O)NCCN3CCOCC3)cc2)Sc2ccccc21	-35.1%	0.0%	20.6µM*	?	i	?
CCn1nc(NC(=O)C2CCCO2)c2cc3cc(C)ccc3nc21 (configuration not stated)	38.4%	2.5%	-4.7%	11.8%	i	-2.6
COc1c(C)cc(S(=O)(=O)NCCc2c(C)[nH]c3ccccc23)c(C)c1C	-23.1%	?	nt	nt	i	nt
Cc1ccc(C)c(CNc2ccc(S(=O)(=O)N3CCCCC3)cc2)c1	nt	2.8%	4.3%	2.2%	i	-15.0
Cc1cc(F)ccc1N1CCC(N2CCN(CCC(C)C)C(CCO)C2)CC1 (configuration not stated)	-30.3%	1.4%	?	24.8%	i	-66.0*
Cc1oc2c(c(C)cc3oc(=O)c(CC(=O)NCCc4ccccc4)c(C)c32)c1C	nt	-0.7%	nt	nt	nt	nt
CCOc1ccc(NC(=O)Nc2cccn(Cc3ccccc3)c2=O)cc1	-12.5%	-1.3%	16.5%	10.4%	?	-74.2*
SMILES	ATXN2 expr inh	PINK1 modulator	MCF10A rereplic	SW480 rerep	S2 tox	IL-1B inflam inh
Cc1ccc(NC(=O)c2ccc(C)c(S(=O)(=O)N3CCCCCC3)c2)cc1	-4.3%	2.7%	nt	nt	?	nt
CC(C)(C)c1cc(Cl)ccc1OCCn1ccnc1	-16.3%	1.3%	19.8%	1.9%	i	-52.6*
CN1CCN(c2ccccc2NC(=O)c2ccc(Br)o2)CC1	-20.8%	-2.8%	1.8%	2.7%	i	-52.5*
COc1ccc(NC(=O)C2CC(=O)N/C(=N/N=C/c3ccccc3)S2)cc1 (configuration not stated)	-15.2%	2.4%	3.6%	4.3%	i	1.0
COc1ccc(C(=O)NCC(c2ccc3c(c2)OCO3)N2CCN(C)CC2)cc1OC (configuration not stated)	-0.3%	-0.3%	nt	nt	i	nt
CC1CCCN(c2sc(S(C)(=O)=O)nc2S(=O)(=O)c2ccc(Cl)cc2)C1 (configuration not stated)	-15.6%	-0.4%	7.6%	24.9%	i	-70.7*
COc1ccc(/C=C/C(=O)Nc2ccc(OC)cc2[N+](=O)[O-])cc1	-2.3%	44.7µM*	-16.4%	-4.3%	i	?
Cc1ncc2c(c1CNC(=O)c1ccc3c(c1)OCO3)CCN(C(=O)c1cc3ccccc3n1C)C2	nt	0.6%	nt	nt	i	nt
CCCN1CCN(C(=O)C2CCN(S(=O)(=O)c3c(C)noc3/C=C/c3ccc(C)cc3)CC2)CC1	?	-0.2%	?	16.4µM*	?	?
CCOc1ccccc1Nc1nnc(-c2cc3cc(Cl)ccc3oc2=O)s1	5.7%	1.5%	nt	nt	i	nt
O=C(Nc1nc2c(s1)CCCC2)c1ccc(Br)s1	-23.0%	6.1%[38.3 µM]	-0.4%	?	?	-93.0*
CCc1ccccc1NC(=O)Cn1nc2c3cc(F)ccc3n(Cc3cccc(C)c3)cc-2c1=O	7.4%	3.1%	nt	nt	i	nt
Cc1ccc(S(=O)(=O)Nc2ccc(Br)cc2C(NCC(=O)O)c2ccccc2)cc1 (configuration not stated)	3.0%	2.4%	?	21.7%	i	8.1
Cc1ccc(NC(=O)C2CCCN(S(=O)(=O)c3ccc4c(c3)CCCC(=O)N4)C2)cc1N(C)C (configuration not stated)	-23.5%	-0.5%	nt	nt	?	nt
COc1ccc(C2=NN(C(=O)CN3CCCC3)C(c3ccc(OC)cc3)C2)cc1 (configuration not stated)	-1.7%	0.2%	-11.3%	-29.0%	i	-62.3*
COC(=O)c1ccccc1NC(=O)Cn1c(-c2nonc2N)nc2ccccc21	-29.8%	15.2%[38.3 µM]	0.159µM*	0.316µM*	?	43.2
CC1C=CC(C)C(C(=O)c2ccccc2)C1C(=O)c1ccccc1 (configuration not stated)	nt	13.1%	nt	nt	i	26.2
CN(C)CCCNc1ncnc2sc(-c3ccccc3)cc12	nt	2.1%	24.1%	?	i	-76.5*
